CCT modulator: High-Throughput Screening for Modulators of Cytosolic Chaperonin Activity; purified chaperonin ATPase assay, HTRF ADP detection, 30 min; activity change, % (test concentration not listed), hits read low; 360,000 tested, 0.3% active; AID 651819, 2012; in the data active = activity change below about -30%
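Enzyme 40 or 20 nM (batch-dependent) in Tris pH 7.4/KCl/MgCl2/DTT; cpd 76 uM single point; ATP 10 uM; 30 min 37 °C; Transcreener ADP HTRF detection, 30 min RT; ratio 665/615.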
VDR inh: Inhibitors of the vitamin D receptor (VDR): qHTS | 400,000 tested, 0.93% active | VDR-SRC2-3 peptide fluorescence polarization, 2 h | Vitamin D3 receptor (Homo sapiens), P11473 | Potency, µM, inactives show max response, negative = inhibition, hits mostly inhibitors | AID 504847, 2011; also: potency is read from the fitted curve at half-maximal effect
Target sequence (P11473 whole entry, looked up): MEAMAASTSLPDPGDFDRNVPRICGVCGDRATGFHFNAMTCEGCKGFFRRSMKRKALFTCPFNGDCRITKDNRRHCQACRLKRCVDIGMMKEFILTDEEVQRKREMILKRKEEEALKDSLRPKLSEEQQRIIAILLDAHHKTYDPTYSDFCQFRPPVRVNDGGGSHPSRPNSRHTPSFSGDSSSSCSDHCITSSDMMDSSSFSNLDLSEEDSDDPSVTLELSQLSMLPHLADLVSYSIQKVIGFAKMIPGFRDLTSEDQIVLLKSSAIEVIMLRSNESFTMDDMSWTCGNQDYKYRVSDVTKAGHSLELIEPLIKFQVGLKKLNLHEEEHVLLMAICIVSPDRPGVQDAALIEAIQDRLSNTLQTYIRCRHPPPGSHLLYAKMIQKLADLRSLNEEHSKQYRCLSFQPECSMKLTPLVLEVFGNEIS
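Signal is fluorescence polarization, reporting how far test compounds block the interaction of VDR with the SRC2-3 coregulator peptide after a 2 h room-temperature incubation.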
PLK1 PBD block: qHTS for Inhibitors of PLK1-PDB (polo-like kinase 1 - polo-box domain): Primary Screen. Potency, µM, without a hit: max response, negative = inhibition, actives largely listed as inhibitors. Serine/threonine-protein kinase PLK1 (Homo sapiens), P53350. Plk1 PBD binding of FITC phosphopeptide, fluorescence polarization. 360,000 tested, 2.8% active; also: potency is read from the fitted curve at half-maximal effect; series mostly up to about 57 µM; nearly all actives have a fitted effect of over 65% in size
G9a inh: qHTS Assay for Inhibitors of Histone Lysine Methyltransferase G9a | G9a H3K9 monomethylation, AlphaScreen, 2 h | Potency, µM (highest dose often 102 µM), for inactives: at the highest dose activity, negative = inhibition, hits mostly inhibitors | Histone-lysine N-methyltransferase EHMT2 (Homo sapiens), Q96KQ7 | 350,000 tested, 8.8% active; also: potency is read from the fitted curve at half-maximal effect; nearly all actives have a fitted effect of over 75% in size
Target sequence (Q96KQ7 913-1193 limits assumed): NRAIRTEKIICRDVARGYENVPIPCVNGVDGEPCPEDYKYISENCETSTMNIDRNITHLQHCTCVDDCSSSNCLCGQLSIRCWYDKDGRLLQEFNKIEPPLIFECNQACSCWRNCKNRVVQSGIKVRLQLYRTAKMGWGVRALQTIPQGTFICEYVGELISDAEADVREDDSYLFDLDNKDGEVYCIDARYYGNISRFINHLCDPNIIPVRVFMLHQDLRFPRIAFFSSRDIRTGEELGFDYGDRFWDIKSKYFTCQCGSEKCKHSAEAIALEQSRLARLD
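Quantitative HTS format: methyltransferase activity on a biotin-tagged H3K9 peptide is measured by AlphaScreen, using a rabbit anti-monomethyl-H3K9 antibody with streptavidin donor and anti-IgG acceptor beads. Final levels are 20 nM enzyme, 500 nM peptide, 20 uM SAM; 2 h RT.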
MmCpn inh: Inhibitors of TCP-1 ring complex (TRiC) of Methanococcus maripaludis (MmCpn): qHTS. AID 504842, 2011. Chaperonin Mm-Cpn (Methanococcus maripaludis). Potency, µM (series often up to 76.9 µM), without a hit: top-dose activity, negative = inhibition, hits mostly inhibitors. purified Mm-Cpn ATPase, ADP Transcreener TR-FRET. 330,000 tested, 0.031% active; also: potency is read from the fitted curve at half-maximal effect; nearly all actives have a fitted effect of over 80% in size
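Quantitative HTS used 25 nM Mm-CPN and 10 uM ATP in magnesium/KCl Tris buffer, pH 7.4, with 1 mM DTT. Hydrolysis ran 30 min at 37°C; ADP was read by HTRF.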
Sfp PPTase inh: qHTS Assay for Inhibitors of Bacillus subtilis Sfp phosphopantetheinyl transferase (PPTase). Biochemical Sfp PPTase activity, qHTS. Potency, µM, without a hit: largest response in the series, negative = inhibition, most hits filed as inhibitors. 310,000 tested, 3.5% active. AID 1490, 2009;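 also: the enzyme is Sfp with the accession as filed and its product quenches rhodamine fluorescence; potency is read from the fitted curve at half-maximal effect; 0% = enzyme reaction without inhibitor and -100% = no enzyme wells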
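Fluorescence-quenching assay: 15 nM Sfp-PPTase preincubated 15 min at room temperature with compound, then 5 uM rhodamine-CoA and 12.5 uM BHQ-2-labelled YbbR peptide added. Fluorescence (ex 525/em 598 nm) read at start and after 30 min; difference gives rate.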
* hit, by the source's call; ? = inconclusive; nt = no result shown; [ ] = dose if it differs, or a comment. In the library only some 10% were active in any assay of this set; here they are far more common. Unless noted, calls follow the shape of the dose curve; as a rule, active = well fitted curve in the direction sought with a large enough effect; inconclusive = small, poorly fitted or top-dose-only effect, or another doubt; inactive = no such curve, though single readings can be large; an effect the other way counts as inactive or inconclusive. Unless noted, % is scaled to controls: 0 for no effect and ±100 for the full control effect.

SMILES | CCT modulator | VDR inh | PLK1 PBD block | G9a inh | MmCpn inh | Sfp PPTase inh
CCCCn1c(-c2ccsc2)nc2c1c(=O)[nH]c(=O)n2CCC | 0 | ? | -3% | ? | -7% | 35µM*
O=C(Nc1ccc(CN2CCCCC2)cc1)Nc1ccc(Br)cc1Cl | -5 | -13% | -11% | -11% | 0% | 79µM*
Clc1ccc(C(CCN2CCCC2)Cc2ccccc2)cc1 (configuration not stated) | -2 | 5% | -1% | 10µM* | -2% | -24%
COc1ccccc1N1CCN(/N=C\c2ccc(C)o2)CC1 | -2 | -7% | -6% | ? | 3% | 79µM*
C=CCSC1=N/C(=C\c2ccc(C)o2)C(=O)S1 | -2 | -2% | -16% | 22µM* | -1% | ?
CCNC(=S)N/N=C(\C)c1ccco1 | 2 | 9% | -29% | 35µM* | 1% | 56µM*
COc1ccc(C(=O)/C=C/c2ccc(O)cc2)cc1 | -1 | -11% | -3% | -9%[59 µM] | nt | 5%
CCN1CCN(Cc2ccc(NC(=O)c3cc(NC(=O)c4cc(C)on4)cc(OC)c3)cc2C(F)(F)F)CC1 | 1 | -16% | -18% | 45µM* | -2% | -5%
COCCCNC(=O)CCC(=O)NNc1nc2ccccc2c2nc(C)nn12 | -1 | 2% | -3% | -4% | 1% | 11%
Cc1nn2c(=O)cc(COC(=O)c3cccc(NC(=O)COc4ccccc4C)c3)nc2s1 | nt | 9% | nt | 10%[12.7 µM] | nt | nt
CC(C)N1C(=O)/C(=C/c2nc3ccccc3c(=O)n2-c2ccccc2)c2ccccc21 | -1 | 71µM* | -10% | 10µM* | -14% | -9%
CSc1nc2sc3c(c2c(=O)n1-c1ccc(F)c(Cl)c1)CCN(C(C)=O)C3 | nt | 2% | nt | -5%[59 µM] | nt | nt
Cc1cc(NC(=O)CN2CCCCCCC2)no1 | 1 | 6% | -4% | ? | -2% | -20%
CCCCN(C(=O)c1cc(Cl)nc2ccccc12)c1c(N)n(CCCC)c(=O)[nH]c1=O | 0 | 24% | -14% | 56µM* | 2% | nt
Cc1c(CCNC(=O)C(C)(C)C)sc2nc(-c3ccc(F)cc3)nn12 | nt | 6% | nt | ? | nt | nt
CCOC(=O)c1sc(NCCNc2nc(C)c(C(=O)OCC)s2)nc1C | 3 | -13% | -2% | 50µM* | -7% | 0%
O=C(NCCc1ccccc1)c1ccc(NS(=O)(=O)c2ccc3[nH]c(=O)[nH]c3c2)cc1 | 2 | -16% | -8% | ? | 2% | nt
CCN(CC)CCN(C(=O)c1ccc(S(=O)(=O)N2CCCCC2)cc1)c1nc2cc3c(cc2s1)OCO3 | 2 | -7% | 2% | 50µM* | -1% | 7%
COC(=O)N1CCC2(CC1)CCN(c1ccccc1)CC2 | nt | 3% | nt | -2%[12.7 µM] | nt | 8%
Cc1ccnc(NC(=O)/C=C/c2ccccc2Cl)c1 | -2 | -20% | -14% | ? | -1% | -26%
Cc1ccc(-c2nc(CN3CCCCC3)cc(CN3CCCCC3)c2O)cc1 | 0 | 12% | -12% | nt | -5% | 40µM*
O=C(NCC1CCN(Cc2cccc(F)c2)CC1)c1cc2ccc3cccnc3c2[nH]1 | nt | 17% | nt | -40%[59 µM] | nt | nt
O=C1OC(c2ccc(F)cc2)=C/C1=C\c1ccc([N+](=O)[O-])o1 | nt | nt | nt | 10µM* | -1% | ?
Nc1ccc(C(=O)N2CCN(S(=O)(=O)c3ccc(Br)cc3)CC2)cc1[N+](=O)[O-] | 0 | -1% | 3% | 45µM* | 3% | nt
Cc1cc2c(cc1S(=O)(=O)Nc1cccc(Cl)c1C)n(C)c(=O)c(=O)n2C | nt | -3% | nt | -1%[59 µM] | nt | nt
SMILES | CCT modulator | VDR inh | PLK1 PBD block | G9a inh | MmCpn inh | Sfp PPTase inh
COc1ccc(NC(=O)CN(C)C(=O)CCc2ccccc2)cc1 | 2 | 15% | -5% | ? | 0% | 17%
Nc1nc(-c2c[nH]c3ccccc23)cs1 | 0 | 134% | ? | ? | -12% | 22µM*
Cc1c(CCOC(=O)CC23CC4CC(CC(C4)C2)C3)sc[n+]1CC(=O)c1ccccc1 | 0 | -13% | 5% | nt | -11% | 79µM*
Cc1ccc(-c2ccc(CCC(=O)O)n2-c2ccc(O)cc2)cc1 | 1 | -12% | -20% | ? | -2% | -1%
CN(C)CC1CC/C(=C\c2ccc(O)cc2)C1=O (configuration not stated) | 1 | 22µM* | 6.7µM* | nt | nt | nt
COc1ccc(NC(=O)CSc2nc(-c3cccs3)cc(C(F)(F)F)n2)cc1OC | nt | 5% | nt | -12%[59 µM] | nt | nt
CCOc1ccccc1NC(=O)CSc1nccn1-c1ccccc1 | 2 | -1% | -1% | ? | -2% | -5%
COc1cc(C(O)P(=O)(OCC(C)C)OCC(C)C)cc(OC)c1OC (configuration not stated) | 0 | -8% | 12µM* | 35%[0.501 µM] | 0% | 7%
Cc1nc(-c2ccccc2)sc1-c1ccc(SCC(=O)Nc2ccc(F)cc2F)nn1 | nt | 7% | nt | 4%[59 µM] | nt | nt
O=C(NC(=S)NCc1ccccc1)c1ccccc1 | -1 | -12% | -9% | 45µM* | -1% | -2%
O=C(COC(=O)CCc1ccccc1)NC1CCS(=O)(=O)C1 (configuration not stated) | 1 | -12% | -7% | 50µM* | 0% | nt
CO[C@]1(C)C[C@H]2O[C@]1(C)n1c3ccccc3c3c4c(c5c6ccccc6n2c5c31)C(=O)N(C)C4 | nt | 7% | nt | nt | nt | -10%
Oc1ccc2ccccc2c1SSc1c(O)ccc2ccccc12 | nt | 10µM* | nt | 6.7µM* | nt | nt
CCCN1CCN(CCCNC(=O)c2ccc3c(c2)sc2nc(-c4ccc(OC)cc4)cn23)CC1 | nt | 3% | nt | -2%[59 µM] | nt | nt
